An excerpt weighted towards active compounds, which were near 5.9% of everything screened.
FXN GAA850 act = FXN promoter activators, primary screen, cell-based, luciferase luminescence, HEK293 lucGAA850. HEK293 lucGAA850 FXN promoter luciferase reporter, 24 h; percent of 10 µM SAHA response. activation, % at 6 µM. actives 0.56% (n = 360,000). AID 540364, 2011;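 active means activation above the average of all compounds screened plus 3 SD, cutoff fixed separately per campaign, cut at about 7.5% in these data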;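 further: 0% = DMSO wells and 100% = 10 µM SAHA wells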
HSP90 inh = HSP90 inhibitors, primary screen, cell lysate, luminescence; Heat shock protein HSP 90 (rabbit reticulocyte lysate; luciferase refolding); Rabbit reticulocyte lysate, luciferase refolding luminescence, 3 h; inhibition, % at 5.6 µM; actives 0.91% (n = 290,000);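 active means inhibition above the screen-wide mean plus 3 SD, computed separately per campaign, cut at about 16% in these data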;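 further: 0% = DMSO wells and 100% = 60 µM geldanamycin wells; inhibitors lower the luminescence because luciferase stays unfolded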
AHR act = AHR activators, primary screen, cell-based, luminescence, luciferase reporter, human | Aryl hydrocarbon receptor (Homo sapiens), P35869 | AHR-responsive luciferase reporter cells | activation, % at 5 µM | actives 2.5% (n = 320,000) | AID 2796, 2010; in the data active means activation above about 47%;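 further: 0% = vehicle wells and 100% = reference agonist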
Target sequence (P35869 whole entry, looked up): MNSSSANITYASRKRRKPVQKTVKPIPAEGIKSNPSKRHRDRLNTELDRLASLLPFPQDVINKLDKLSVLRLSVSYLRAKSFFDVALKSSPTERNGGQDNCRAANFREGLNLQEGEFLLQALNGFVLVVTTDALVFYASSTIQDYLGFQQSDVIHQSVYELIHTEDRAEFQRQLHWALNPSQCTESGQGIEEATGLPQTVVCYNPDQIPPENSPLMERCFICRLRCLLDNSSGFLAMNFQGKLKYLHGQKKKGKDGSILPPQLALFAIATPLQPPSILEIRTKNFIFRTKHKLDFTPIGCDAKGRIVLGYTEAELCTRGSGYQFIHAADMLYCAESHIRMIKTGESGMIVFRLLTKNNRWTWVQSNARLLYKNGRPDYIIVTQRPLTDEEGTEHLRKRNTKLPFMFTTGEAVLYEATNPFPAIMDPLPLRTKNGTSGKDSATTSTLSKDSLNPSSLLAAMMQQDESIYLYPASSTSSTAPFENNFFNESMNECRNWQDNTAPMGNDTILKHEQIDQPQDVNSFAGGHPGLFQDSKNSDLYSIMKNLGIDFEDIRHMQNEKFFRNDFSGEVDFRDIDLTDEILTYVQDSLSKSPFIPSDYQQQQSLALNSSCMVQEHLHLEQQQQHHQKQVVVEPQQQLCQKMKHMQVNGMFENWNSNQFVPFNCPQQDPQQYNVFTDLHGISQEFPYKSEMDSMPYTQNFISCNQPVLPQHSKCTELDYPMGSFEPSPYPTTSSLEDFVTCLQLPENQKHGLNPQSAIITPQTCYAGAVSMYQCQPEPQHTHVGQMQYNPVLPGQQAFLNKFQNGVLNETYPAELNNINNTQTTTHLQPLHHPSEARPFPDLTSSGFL
HSF1 inhib = HSF1 inhibitors in luciferase reporter cells, primary screen, cell-based, NIH3T3, luminescence; NIH3T3-HGL HSE-luciferase, MG132-induced, luminescence 8 h; stronger effect = lower value; activity change, negative = inhibition, % at 7.5 µM (by protocol); actives 0.77% (n = 300,000);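 active means more than half of replicate wells show activity change below -50%, luminescence cut by over half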;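 further: luciferase reports HSF-1 transcriptional activity via heat shock element; 0% = median of DMSO wells and -100% = zero luminescence signal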
DAX1 inh = DAX1 (NR0B1) inhibitors, primary screen, cell-based, HEK293, Gal4-DAX1, luciferase luminescence | Nuclear receptor subfamily 0 group B member 1 (Homo sapiens), P51843 | HEK293 Gal4-DAX1 luciferase reporter | inhibition, % at 6.75 µM | actives 0.99% (n = 340,000) | AID 504766, 2011;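 active means inhibition above the mean over all tested compounds plus 3 SD, cut at about 4.2% in these data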;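 further: 0% = DAX1-transfected cells with DMSO and 100% = empty-vector control cells with DMSO; inhibition shows as a rise in luminescence from relieved DAX1 repression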
HSF-1 act = HSF-1 activators, primary screen, NIH3T3-HGL cells, MG132 stress, luminescence, single point | NIH3T3-HGL HSF-1 luciferase reporter, 8 h; 100% = twice DMSO control signal | activation, % at 9 µM | actives 1.7% (n = 300,000);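 active means mean replicate activation of at least 50% with a set share of replicates each reaching 50%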;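 further: 0% = median of the neutral control wells and 100% = twice that signal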
An asterisk follows results filed as active; . = no result given.

SMILES | FXN GAA850 act | HSP90 inh | AHR act | HSF1 inhib | DAX1 inh | HSF-1 act
COc1ccc(C(=O)C=Cc2ccc3c(c2)OCO3)cc1OC | 2 | . | . | . | 0 | .
CC(C)NC(=O)NS(=O)(=O)c1cnccc1N1CCCCC1 | -2 | 0 | 0 | 27 | 0 | 51*
CN(C)c1ccc(C2NC(=O)c3ccccc3N2)cc1 (stereo unspecified) | 4 | 15 | 9 | 54 | 2 | 78*
CC(=O)Nc1ccc(NC(=O)C2CCCN2C(=O)Nc2ccc(F)c([N+](=O)[O-])c2)cc1 (stereo unspecified) | -2 | -4 | -2 | 2 | 4.9* | 2
O=C(Nc1c(S(=O)(=O)c2ccc(Cl)cc2)csc1Br)c1ccccc1Cl | -2 | 3 | 0 | 8 | -2 | 54*
Cc1nc([N+](=O)[O-])c(Br)n1CC(=O)c1ccc(Br)cc1 | 0 | 0 | 0 | 98 | -2 | 123*
CC(C(=O)Nc1ccc(S(=O)(=O)N2CCCC2)cc1)N1CCCC(C(N)=O)C1 (stereo unspecified) | 1 | . | . | . | 0 | .
S=C(c1ccc(-c2ccc(Br)cc2)o1)N1CCCCC1 | 6 | -3 | 27 | 16 | 2 | 62*
C/C(=N\Nc1nc(-c2ccccc2)cs1)c1cccs1 | -5 | 11 | 26 | -70* | 0 | -75
COc1ccccc1Nc1nc(N)nc(CSc2nc(C)cc(C)n2)n1 | 5 | -1 | 47 | 7 | 0 | 33
CCCS(=O)(=O)NC(=O)C1(C)CCCN(C(=O)/C=C/c2ccccc2)C1 (stereo unspecified) | 1 | . | . | . | . | .
Cc1cccc(NC(=O)COc2ccc(Br)cc2/C=N/O)c1 | 5 | -4 | 19 | 65 | 1 | 107*
O=C(NCCC(=O)N1CCOCCOCCOCCOCC1)OCc1ccccc1 | 0 | -2 | -2 | -6 | -2 | -2
N#C/C(=N/Nc1ccccc1F)C(=N)N1CCOCC1 | 1 | 0 | 13 | -3 | 0 | 5
Cn1c(NNC(=O)CCC2CCCCC2)cc(=O)n(C)c1=O | 1 | -4 | -1 | -4 | 1 | 18
COc1cccc(N(C(=O)c2ccco2)c2nc(-c3sc(NC(=O)c4ccco4)nc3C)cs2)c1 | -7 | 14 | 65* | -5 | 1 | -13
Cc1nc2ccc(OC(=O)c3ccccc3)cc2s1 | 0 | -3 | 1 | -2 | 1 | -6
CCOC(=O)C1=C(COC(=O)CCc2ccc(CC)cc2)NC(=O)NC1C (stereo unspecified) | 0 | . | -1 | . | 1 | .
NC(N)=Nc1nc(-c2ccccc2)c2ccccc2n1 | -1 | 5 | 68* | -6 | 0 | -5
CC(C)(C)c1cnnn1-c1ccc(C(=O)CCl)cc1 | -1 | -3 | 2 | -57* | -1 | -67
Cc1cccc(NC(=O)Nc2cccc3ccccc23)c1 | 2 | 1 | 4 | 2 | 2 | 9
c1ccc2c(-c3csc(-c4ccncc4)n3)c[nH]c2c1 | 6 | 4 | 58* | 1 | -1 | -10
CCn1nc(C(=O)Nc2cccc(C(F)(F)F)c2)c(Cl)c1Cl | -1 | 3 | 45 | 4 | 0 | 6
OCCN(CCO)c1ncnc2c1oc1ccc(Br)cc12 | 1 | 5 | 72* | -3 | 0 | 1
COc1ccc2[nH]c(=O)c(CNc3ccccc3OC)cc2c1 | 2 | 6 | 24 | -1 | 4.5* | -3
SMILES | FXN GAA850 act | HSP90 inh | AHR act | HSF1 inhib | DAX1 inh | HSF-1 act
COc1cccc(-c2cnc(C(O)c3ccc(C(C)(C)C)cc3)[nH]2)c1 (stereo unspecified) | -4 | . | . | . | . | .
Cc1ccccc1Nc1nc(N)nc(COC(=O)c2cccn2C)n1 | 4 | 0 | 8 | 1 | 5.5* | 7
C(=N\Nc1nc2ccccc2[nH]1)/c1ccc2c(c1)OCCO2 | -4 | 5 | -3 | 49 | 1 | 71*
Cc1cc(C)cc(NC(=S)/N=C(\N)Nc2nc(C)c3ccccc3n2)c1 | 0 | 1 | 21 | -7 | -2 | -3
Cc1cc(C)[n+](-c2ccc(C(C)C)cc2)c2[nH]c(=O)[nH]c(=O)c12 | -1 | 3 | 3 | -2 | 0 | 4
CC(C(=O)OCC(=O)c1cccc([N+](=O)[O-])c1)N1C(=O)C2C3C=CC(C3)C2C1=O (stereo unspecified) | 1 | -2 | -1 | 0 | 0 | -1
O=C1c2ccccc2C(=O)N1OCc1cccc(Cl)c1 | 2 | 1 | -1 | -2 | 1 | 5
CCS(=O)(=O)NC(=O)C1(C)CCN1C(=O)Cc1ccc(Cl)cc1Cl (stereo unspecified) | 0 | . | . | . | . | .
Cc1ccc2cc(/C=N/Nc3nc4ccccc4[nH]3)c(Cl)nc2c1 | 5 | 0 | . | 17 | -1 | 19
CCOc1ccc(NC(=O)CN2C(=O)/C(=C3\SC(=S)N(C4CCS(=O)(=O)C4)C3=O)c3ccccc32)cc1 (stereo unspecified) | 1 | 20* | . | . | 0 | .
CC(=Nc1ccc(C)cc1)c1sc2ccccc2c1O | 0 | -1 | 10 | 20 | 3 | 31
CC1=N/C(=C\c2ccc(OC(C)C)cc2)C(=O)N1c1ccc(C(=O)O)cc1 | 2 | 1 | 0 | -4 | -1 | -1
CCCCSc1ncc(C(=O)OCC)c(N)n1 | 3 | 4 | 0 | 31 | 3 | 64*
Cc1ccc(-n2c(O)cnc2Nc2nc(C)cc(C)n2)cc1 | -2 | 1 | 14 | -7 | 0 | 1
COc1ccc(/C=C(\C#N)C(=O)N2COCC2(C)C)cc1 | 1 | 0 | 6 | 4 | 0 | 7
COc1cc(SC)ccc1C(=O)NCCOc1ccc(F)cc1 | 5 | 1 | 8 | 45 | 1 | 68*
COc1ccc(/C(N)=N/O)c(OC)c1 | 0 | 2 | -2 | -13 | -1 | -7
O=C1CC(=O)C(n2cncn2)C(c2c(F)cccc2Cl)C1 (stereo unspecified) | -2 | 2 | -1 | 4 | -1 | 7
CC(=O)OCCCCON1C(=O)c2ccccc2C1=O | -2 | 7 | 0 | 6 | 0 | 33
O=C(COC(=O)c1ccc(S(=O)(=O)N2CCCC2)cc1)Nc1cccc(Cl)c1 | 2 | . | 0 | . | 0 | .
NC(=O)c1ccccc1NC(=O)CSc1nc2ccccc2c(=O)[nH]1 | 0 | -2 | 24 | -1 | 0 | -13
Cc1ccc(S(=O)(=O)Cc2ccc(C(=O)N3CCN(c4ccccn4)CC3)o2)cc1 | -1 | -1 | 17 | -2 | 4.7* | -2
COc1cccc(OC)c1C(=O)O/N=C(\N)c1ccncc1 | 0 | -1 | 0 | -3 | 3 | -14
CCc1ccccc1OCC(=O)OCC(=O)Nc1cc(C)on1 | 1 | . | 4 | . | 0 | .

From PubChem
